Some test systems named below: K-562 leukemia; MALME-3M melanoma; MDA-MB-231 breast; SF-268 CNS; SF-295 CNS; SF-539 CNS; UACC-257 melanoma; M14 melanoma; HCT-15 colon; HT29 colon; SNB-75 CNS; SNB-19 CNS; U251 CNS; SK-MEL-5 melanoma; UACC-62 melanoma; LOX IMVI melanoma; SK-MEL-28 melanoma; PC-3 prostate; SK-MEL-2 melanoma; RXF 393 renal.
Assay in all cases: NCI-60 one-dose screen, 48 h (100 = growth as untreated, 0 = no growth, -100 = all killed)
What all share (settings): 10 µM unless noted

This is part of a sample that, as a whole, favours compounds with a hit. Of some 83,000 tested, about 20% had one in any assay.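 Growth was measured after 48 h exposure to one concentration of compound in 96-well plates. Values under 10 count as active.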 Values without a mark were called inactive. The source made the active and inactive calls.

Regarding `Cc1ccc(C=C2C(Cl)=C(Cl)C(Cl)=C2Cl)cc1`, the growth is 24.6% with K-562 leukemia; -45.1% (active) in the assay on MALME-3M melanoma; -6.71% (active) in the assay on MDA-MB-231 breast; -68.6% (active) in the assay on SF-268 CNS; -19.5% (active) in the assay with SF-295 CNS; -84.5% (active) with SF-539 CNS. Moreover, the growth was -83.2% (active) with UACC-257 melanoma; -85.8% (active) with M14 melanoma; -69.5% (active) in the assay on HCT-15 colon; 8.19% (active) with HT29 colon; -11.6% (active) in the assay on SNB-75 CNS; -78.3% (active) in the assay on SNB-19 CNS. For the same molecule, the growth is -86.3% (active) in the assay with U251 CNS; -94.4% (active) with SK-MEL-5 melanoma; -73.6% (active) with UACC-62 melanoma; -88.7% (active) in the assay on LOX IMVI melanoma; -87.8% (active) with SK-MEL-28 melanoma.

Take `Cc1cc(NCCCNc2ccnc3cc(Cl)ccc23)nc(N2CCN(C)CC2)n1`: the growth with K-562 leukemia was 8.07% (active); in the assay with MALME-3M melanoma, 59.2%; in the assay with MDA-MB-231 breast, 53.8%; in the assay on SF-268 CNS, 70.7%; in the assay on SF-295 CNS, 61%; with SF-539 CNS, -18.8% (active). The growth in the assay with UACC-257 melanoma is 50.4%; with M14 melanoma, 25.7%; in the assay on HCT-15 colon, 43.6%; in the assay on HT29 colon, 15.2%; in the assay with SNB-75 CNS, 76.6%; in the assay on SNB-19 CNS, 115%. Besides, the growth with U251 CNS was 69.7%; in the assay with PC-3 prostate, 51.5%; in the assay on UACC-62 melanoma it was 33.4%; in the assay on SK-MEL-28 melanoma, 88.3%.

Consider `Cc1cc2c(cc1C)Nc1sc(NC(=O)CN3CCN(C)CC3)nc1C(=O)N2`, for which the growth is 81.7% with K-562 leukemia; 109% with MALME-3M melanoma; 114% with MDA-MB-231 breast; 103% in the assay with SF-268 CNS; 109% in the assay on SF-295 CNS; 107% with SF-539 CNS. Moreover, the growth with UACC-257 melanoma is 109%; in the assay on M14 melanoma, 103%; with HCT-15 colon, 101%; with HT29 colon, 99.8%; in the assay with SNB-75 CNS, 104%; in the assay with SNB-19 CNS it was 96.6%. The results for the growth in the assay with PC-3 prostate, in the assay with UACC-62 melanoma and in the assay with SK-MEL-28 melanoma were 101%, 105% and 108%, respectively.

Regarding `COc1ccc(C(=O)COc2cccc(/C=C3\Oc4ccc5ccccc5c4C3=O)c2)cc1`, the growth in the assay with K-562 leukemia is 81.4%; in the assay with MALME-3M melanoma, 17.2%; with MDA-MB-231 breast it was 79.3%; with SF-268 CNS, 83.7%; with SF-295 CNS, 119%; in the assay with SF-539 CNS, -50% (active). The growth is 95.7% in the assay with UACC-257 melanoma; 49.2% in the assay with M14 melanoma; 43.7% in the assay on HCT-15 colon; 46.2% with HT29 colon; 105% in the assay with SNB-19 CNS; 84% in the assay on U251 CNS. The growth with SK-MEL-5 melanoma was 78.6%; with UACC-62 melanoma, 76.4%; in the assay with LOX IMVI melanoma, -80.4% (active); in the assay on SK-MEL-28 melanoma, 116%; in the assay with SK-MEL-2 melanoma, 59.1%.

`O=C(/C(=N/O)S(=O)(=O)c1ccccc1)c1cccs1`: the growth in the assay with K-562 leukemia was 93.1%; in the assay with MALME-3M melanoma, 106%; with MDA-MB-231 breast, 109%; with SF-268 CNS, 106%; in the assay with SF-295 CNS it was 104%; with SF-539 CNS it was 109%. The growth is 106% in the assay with UACC-257 melanoma; 105% in the assay with M14 melanoma; 105% in the assay with HCT-15 colon; 107% in the assay with HT29 colon; 92.6% in the assay on SNB-75 CNS; 100% in the assay on SNB-19 CNS. Moreover, the growth is 97.7% with PC-3 prostate, 104% with UACC-62 melanoma and 111% in the assay on SK-MEL-28 melanoma.

As to `CN(C)CCCN1c2nc3ccccc3cc2Sc2cc3ccccc3nc21`, the growth in the assay with K-562 leukemia is 4.31% (active); with MALME-3M melanoma, -75.9% (active); in the assay on MDA-MB-231 breast it was -82.8% (active); with SF-268 CNS, 27.2%; in the assay on SF-295 CNS, -74.7% (active); in the assay with SF-539 CNS, -94.6% (active). The growth in the assay with UACC-257 melanoma was -69.5% (active); in the assay on M14 melanoma, -70.6% (active); in the assay on HCT-15 colon, 2.14% (active); with HT29 colon, -88.6% (active); in the assay on SNB-75 CNS it was 9.61% (active); with SNB-19 CNS it was -56.1% (active). The growth in the assay on U251 CNS was -84% (active); in the assay on SK-MEL-5 melanoma, -75.9% (active); with UACC-62 melanoma, -91.3% (active); in the assay with LOX IMVI melanoma, -100% (active); with SK-MEL-28 melanoma, -92.9% (active); in the assay with SK-MEL-2 melanoma, 13%.

With `CC(O)c1nc2c(c(=O)n(C)c(=O)n2C)n1C` (configuration not stated), the growth in the assay with K-562 leukemia is 116%; in the assay on MALME-3M melanoma, 121%; in the assay on MDA-MB-231 breast, 117%; in the assay with SF-268 CNS it was 107%; in the assay on SF-295 CNS it was 108%; in the assay with SF-539 CNS, 102%. Moreover, the growth was 106% in the assay with UACC-257 melanoma; 95.6% with M14 melanoma; 113% in the assay with HT29 colon; 102% in the assay on SNB-75 CNS; 102% in the assay on U251 CNS; 104% with SK-MEL-5 melanoma. In addition, the growth is 102% in the assay with UACC-62 melanoma and 126% in the assay on SK-MEL-28 melanoma.

Regarding `CCN(CC)CCCNCCCNc1cc(OC)cc2cccnc12`, the growth in the assay on K-562 leukemia is 89.9%; in the assay on MALME-3M melanoma, 108%; with RXF 393 renal, 70.6%; in the assay with SF-268 CNS it was 90.3%; in the assay with SF-295 CNS, 99.2%; in the assay on SF-539 CNS it was 84.6%. The growth with UACC-257 melanoma is 107%; in the assay with M14 melanoma, 102%; in the assay with HT29 colon it was 40%; in the assay with SNB-75 CNS, 82.8%; with U251 CNS it was 77.9%; with PC-3 prostate it was 82.4%. Also, the growth in the assay on SK-MEL-5 melanoma is 92.1%; in the assay on LOX IMVI melanoma, 80.3%; in the assay with SK-MEL-28 melanoma, 99.4%; with SK-MEL-2 melanoma, 101%.

With `C=CCOc1ccc2c(c1)CC[C@@H]1[C@@H]2CC[C@@]2(C)[C@H]1CC[C@]2(C)O`, the growth was 4.02% (active) with K-562 leukemia; 64.7% with MDA-MB-231 breast; 106% in the assay with RXF 393 renal; 85.7% in the assay on SF-268 CNS; 94.8% in the assay on SF-295 CNS; 76.5% in the assay on SF-539 CNS. The growth in the assay on UACC-257 melanoma is 53.9%; in the assay on M14 melanoma it was 88.7%; in the assay on HCT-15 colon, 65.2%; in the assay with SNB-75 CNS, 93.3%; in the assay on SNB-19 CNS, 110%; in the assay on U251 CNS, 74.7%. For the same molecule, the growth is 95.3% in the assay with SK-MEL-5 melanoma, 85% with UACC-62 melanoma, 76.2% in the assay with LOX IMVI melanoma and 97.2% in the assay with SK-MEL-28 melanoma.

Regarding `O=C(O)C(=O)O`, the growth is 116% in the assay with K-562 leukemia; 108% with MALME-3M melanoma; 102% in the assay on MDA-MB-231 breast; 108% in the assay with SF-268 CNS; 110% in the assay with SF-295 CNS; 94.8% in the assay on SF-539 CNS. The growth in the assay on M14 melanoma was 109%; with HCT-15 colon, 95%; in the assay with HT29 colon, 109%; in the assay with SNB-75 CNS, 67.4%; in the assay on SNB-19 CNS, 91.7%; in the assay with U251 CNS, 90%. The growth in the assay on PC-3 prostate is 110%; in the assay with SK-MEL-5 melanoma, 99.5%; in the assay with UACC-62 melanoma, 98.7%; in the assay on LOX IMVI melanoma it was 92.9%; in the assay with SK-MEL-28 melanoma it was 99.5%; with SK-MEL-2 melanoma it was 88.3%.

(Values after PubChem BioAssay (NCI).)
